VACV E9 pol inh: blocks vaccinia virus processive DNA synthesis; actives 0.94% (n = 46,000); in vitro processive DNA synthesis, absorbance read-out; hits give low values; normalized absorbance, % (concentration not given with the values); in the data active means normalized absorbance mostly below about 85%, no sharp cut-off; inactive means mostly above about 86%
* hit, by the source's call. This excerpt belongs to a sample that is enriched for hits.

SMILES	VACV E9 pol inh
CN1C2CCC1CC(NC(=O)Nc1ccc(Br)cc1)C2 (configuration not stated)	106
COc1ccc2oc(-c3ccccc3)cc(=O)c2c1	77
CCn1c(NCc2ccccn2)nc2ccccc21	113
Cn1c(C(=O)NC2CC2)cc2c(=O)n(C)c3ccccc3c21	77
COc1cc(C(=O)N2Cc3ccccc3CC2C)cc(OC)c1OC (configuration not stated)	100
Cc1ccc2cc(CCNC(=O)c3cc4ccccc4oc3=O)c(=O)[nH]c2c1C	99
CN1C(=O)c2ccccc2Sc2ccc(C(=O)O)cc21	97
CCC(CO)NCC(O)Cn1c2ccccc2c2ccccc21 (configuration not stated)	80*
c1ccn(-c2ccc3nccnc3c2)c1	89
O=C1CC(N2C(=O)C3CC=CCC3C2=O)C2COC1O2 (configuration not stated)	101
Cc1cc(C)c(C(=O)Cn2c(=S)[nH]c3ccccc32)c(C)c1	100
Cc1ccccc1C=Nc1ccccc1C#N	100
O=C(c1cc(C(=O)Nc2ccccc2)c(=O)n(-c2ccccc2)c1)c1cc(Cl)ccc1O	100
CCN(Cc1ccccc1)c1ccc(/C=N/n2cnnc2)cc1	104
NC(=O)c1cc[n+](CC2=C(C(=O)O)N3C(=O)C(NC(=O)C(c4ccccc4)S(=O)(=O)[O-])C3SC2)cc1 (configuration not stated)	83*
O=C(CSc1nnc2sc3ccccc3n12)c1cccs1	100
CC1CCCCN1CCCNC(=O)c1cc2c(s1)-c1ccc(Cl)cc1SC2 (configuration not stated)	69*
O=C(CSc1c[nH]c2ccccc12)N1CCc2ccccc21	100
Cc1c2c(cc3c4c(c(=O)oc13)CCCC4)CN(CCc1ccc(F)cc1)CO2	106
O=C1C=CC(=O)c2c(O)cccc21	74*
COC(=O)[C@@]1(O)CC2OC1(C)n1c3ccccc3c3c4c(c5c6ccccc6n2c5c31)C(=O)NC4 (some centres not stated)	98
NNc1nc2ccccc2s1	78*
O=C(Nc1nc2c(Cl)cccc2s1)C1CC1	101
C(=N\n1cnnc1)/c1nc2ccccc2n1Cc1ccccc1	106
CCN(CC)S(=O)(=O)c1ccc(C(=O)Nc2nccs2)cc1	86*
SMILES	VACV E9 pol inh
O=C(c1cc2c(Cl)nc3ccccc3c2s1)N1CCCC1	98
Nc1ccc(Br)cc1C(NCC(=O)O)c1ccccc1 (configuration not stated)	89
Cc1ccc(C)c(CSC2=NCCN2C(=O)COc2ccccc2)c1	101
O=S(=O)(Cc1ccccc1)c1ccc(Cl)c(Cl)c1	98
CCOC(=O)c1c(NC(=O)CCN2CCOCC2)sc(C)c1-c1ccccc1	82
COC(CNC(=O)c1cc2c(C)nc3ccccc3c2o1)OC	91
CCC1CCCCN1C(=O)Cn1c(=O)n(-c2cc(F)ccc2F)c(=O)c2sccc21 (configuration not stated)	98
CCc1ccc(-n2c(N(C)Cc3ccccc3)nc3ccccc3c2=O)cc1	90
CCOC(=O)c1c2ccc(O)cc2n2ccccc12	75*
COC(=O)CSc1nc(-c2ccccc2)cc(-c2ccccc2)c1C#N	99
O=C(Cc1ccccc1)N1CCN=C1SCc1ccccc1	103
CCOc1ccc2nc(NC(=O)C(CC)CC)sc2c1	98
NC(=O)c1ccccc1N=c1cc(-c2ccccc2)oc2ccc(Cl)cc12	100
COC(=O)c1ccc(-n2c(C)cc(C(=O)CSc3ncnc4sc5c(c34)CCC5)c2C)cc1	100
CC(=O)N1CCc2ccccc2C1CN=CC1=C(O)CC(c2ccco2)CC1=O (configuration not stated)	100
O=C(CCN1CCCCC1)c1cc2ccccc2o1	99
CCC1CCCCN1S(=O)(=O)c1ccc(NC(=O)/C=C/c2ccco2)cc1 (configuration not stated)	100
CC1NC(=O)C(C#N)=C(SCc2ccccc2)S1 (configuration not stated)	63*
CC(=O)n1c2ccccc2c2nc(N)sc21	64*
CCCCN(CC)C(=O)c1nn(-c2ccc(OC)cc2)c(=O)c2ccccc12	112
C[n+]1ccc(/C=C/c2ccccc2F)c2ccccc21	100
CN(C)/C=C/C=C1\N=C(c2ccccc2)OC1=O	103
c1ccc(CN2CN=C(Nc3nc4ccccc4s3)NC2)cc1	108
CCOC(=O)c1c(C)n(CC)c2ccc(O)cc12	101
COc1ccc(-c2c(C)oc3cc(O)ccc3c2=O)cc1	101
SMILES	VACV E9 pol inh
COc1ccc2nc(NC(=O)c3cccnc3)sc2c1	99
Cc1ccc2[nH]c(=O)c(CN(C3CCCCC3)S(=O)(=O)c3ccccc3)cc2c1	101
COc1ccc(-c2cc(=NC(CC(C)C)C(=O)O)c3cc(C)ccc3o2)cc1 (configuration not stated)	98
CC1CN(Cc2c(-c3ccccc3)nc3ccc(Cl)cn23)CC(C)O1 (configuration not stated)	103
Cc1ccccc1Nc1nccc(N(C)C)c1C#N	82*
COc1cccc(C=Nc2cccc(C(=O)O)c2C)c1O	94
COc1ccc(-c2cc3ccccn3c2C(=O)c2cccnc2)c(OC)c1	44*
Oc1ccc(C2(c3ccc(O)cc3)CCCC2)cc1	53*
COc1cc2cc3c4c(cc(OC)c(OC)c4c2cc1OC)CCN3C	66*
CC(=O)Nc1ccc(-c2nnc3n2CCCCC3)cc1	98
Cn1c(-c2ccc3ccccc3n2)[n+](C)c2ccccc21	100
CCN1/C(=C/c2ccc3ccccc3[n+]2CC)Sc2cc(NC(C)=O)ccc21	39*
O=C1NC(=Nc2ccccc2)S/C1=C\c1ccccc1	88
O=C(O)c1ccc2[nH]c3c(c2c1)CSCC3	89
O=C(CSc1c[nH]c2ccccc12)Nc1ccccc1	91
CC(C)Cn1c(=S)[nH]c2ccccc21	99
COC(=O)c1cc2ccc3c(c2oc1=O)CN(Cc1ccccc1)CO3	105
COc1cccc(CNC(=O)c2[nH]c3cc(C)ccc3c2Sc2ccc(Cl)cc2)c1OC	95
CN(C)C=Nc1ncc2c([nH]c3ccccc32)c1C#N	89*
C[n+]1cc(-c2ccc3ccccc3n2)cc2ccccc21	85*
Nc1ccccc1C(=O)NCCc1ccncc1	103
O=C(O)c1ccc(/C=N/N2C(=O)c3cccc4cccc(c34)C2=O)cc1	102
CCCCn1c(N)c(C#N)c2nc3ccccc3nc21	95
CN1C(=O)/C(=C\c2ccccc2)Sc2ccc(C(=O)NC3CCCCC3)cc21	81
COc1ccc(S(=O)(=O)N2CCN=C2SC)cc1	115
SMILES	VACV E9 pol inh
COc1ccc(N=Cc2ccccc2OCc2ccccc2)cc1	100
Cc1ccc(NCC(O)CN2c3ccccc3Sc3ccccc32)c(C)c1 (configuration not stated)	100
O=C(CC1Nc2ccccc2NC1=O)Nc1ccccc1Cl (configuration not stated)	93
Cc1ccc(O)cc1	100
COc1ccc(C(=O)CSc2nc3ccccc3s2)cc1	90
CN1/C(=C/c2cccc[n+]2C)C=Cc2ccccc21	97
Cc1nc2ccccc2c2oc(C(=O)NC3CCCC3)cc12	96
CCN(C(=O)c1sc2ccccc2c1Cl)C(Cc1ccccc1)c1ccc(OC)cc1 (configuration not stated)	114
O=C(O)CNC(=S)N(Cc1ccccc1)Cc1cccs1	88
O=C(Nc1cccc(C(F)(F)F)c1)C(F)(F)F	88
CC[n+]1c(/C=C/Nc2ccccc2)sc2ccccc21	99
O=C(CN1C(=O)S/C(=C\c2ccc(O)cc2)C1=O)N1CCOCC1	100
CN(C)S(=O)(=O)Nc1ccc(N)cc1	112
COc1nc(-c2ccccc2)nnc1C(F)(F)F	100

Compound activity: PubChem, ICCB-Longwood Screening Facility, Harvard Medical School
